Measurements: publication PMC12529666, “Dysregulation of AGO2-miRNA dynamics underlies the AGO2-associated Lessel–Kreienkamp syndrome”
Where a chain is given by its changes, count along the chain named.

How the values were obtained:
Assay in all cases: RNA Bind-n-Seq (nitrocellulose filter binding and sequencing); miR-122 guide loaded in AGO2; 60 min incubation; 30 mM Tris pH 8.0, 100 mM potassium acetate, 2 mM magnesium acetate, 0.5 mM TCEP, 0.005% NP-40, 0.01 mg/ml yeast tRNA; 3 nM AGO2-miR-122, 100 nM RNA library; 60; high values mean tight binding
Settings in all cases: protein: recombinant; tags: His6 (N-terminal, pFastBac HTA)
[1] = biological target: AGO2 WT (phosphosite mutant background) (Homo sapiens, UniProt Q9UKV8 1-859, S387D;S824A;S828D;S831D;S834A)
Sequence of AGO2 WT (phosphosite mutant background) (Q9UKV8 whole entry S387D/S824A/S828D/S831D/S834A): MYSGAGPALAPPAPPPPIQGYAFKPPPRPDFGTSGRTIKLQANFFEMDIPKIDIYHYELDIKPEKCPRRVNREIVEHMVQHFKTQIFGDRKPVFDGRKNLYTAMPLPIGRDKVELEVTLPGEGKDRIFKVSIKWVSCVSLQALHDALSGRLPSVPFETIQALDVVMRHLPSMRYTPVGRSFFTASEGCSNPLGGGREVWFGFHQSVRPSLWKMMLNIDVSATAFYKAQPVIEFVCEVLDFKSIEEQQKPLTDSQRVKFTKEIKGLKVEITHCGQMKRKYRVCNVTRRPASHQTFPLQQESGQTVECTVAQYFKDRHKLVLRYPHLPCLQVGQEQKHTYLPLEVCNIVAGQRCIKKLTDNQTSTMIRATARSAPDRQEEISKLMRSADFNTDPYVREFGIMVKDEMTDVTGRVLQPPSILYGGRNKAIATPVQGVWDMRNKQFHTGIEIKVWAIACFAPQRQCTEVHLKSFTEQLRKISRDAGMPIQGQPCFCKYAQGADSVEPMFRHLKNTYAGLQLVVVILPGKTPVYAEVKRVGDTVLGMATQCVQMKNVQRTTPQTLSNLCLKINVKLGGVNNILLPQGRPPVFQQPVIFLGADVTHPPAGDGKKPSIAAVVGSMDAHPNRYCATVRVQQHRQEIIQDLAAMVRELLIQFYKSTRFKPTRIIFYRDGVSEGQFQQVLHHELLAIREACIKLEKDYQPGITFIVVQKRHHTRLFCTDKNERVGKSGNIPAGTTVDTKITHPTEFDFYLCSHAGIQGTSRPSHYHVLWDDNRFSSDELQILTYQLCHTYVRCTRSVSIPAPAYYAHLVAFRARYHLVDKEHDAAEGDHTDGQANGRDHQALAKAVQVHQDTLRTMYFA
In short: (§1)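 Fold enrichment is each target's read fraction divided by its read fraction in the input library. Sf9 insect cells expressed His-tagged AGO2 from baculovirus; the protein was loaded with a synthetic guide RNA and purified by Ni-NTA and a biotinylated capture oligo. The bound RNA was extracted, reverse-transcribed, barcode-amplified and sequenced on Illumina.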

AGO2 L192P = AGO2 L192P (Homo sapiens, UniProt Q9UKV8 1-859, L192P;S387D;S824A;S828D;S831D;S834A)
Sequence of AGO2 L192P (Q9UKV8 whole entry L192P/S387D/S824A/S828D/S831D/S834A): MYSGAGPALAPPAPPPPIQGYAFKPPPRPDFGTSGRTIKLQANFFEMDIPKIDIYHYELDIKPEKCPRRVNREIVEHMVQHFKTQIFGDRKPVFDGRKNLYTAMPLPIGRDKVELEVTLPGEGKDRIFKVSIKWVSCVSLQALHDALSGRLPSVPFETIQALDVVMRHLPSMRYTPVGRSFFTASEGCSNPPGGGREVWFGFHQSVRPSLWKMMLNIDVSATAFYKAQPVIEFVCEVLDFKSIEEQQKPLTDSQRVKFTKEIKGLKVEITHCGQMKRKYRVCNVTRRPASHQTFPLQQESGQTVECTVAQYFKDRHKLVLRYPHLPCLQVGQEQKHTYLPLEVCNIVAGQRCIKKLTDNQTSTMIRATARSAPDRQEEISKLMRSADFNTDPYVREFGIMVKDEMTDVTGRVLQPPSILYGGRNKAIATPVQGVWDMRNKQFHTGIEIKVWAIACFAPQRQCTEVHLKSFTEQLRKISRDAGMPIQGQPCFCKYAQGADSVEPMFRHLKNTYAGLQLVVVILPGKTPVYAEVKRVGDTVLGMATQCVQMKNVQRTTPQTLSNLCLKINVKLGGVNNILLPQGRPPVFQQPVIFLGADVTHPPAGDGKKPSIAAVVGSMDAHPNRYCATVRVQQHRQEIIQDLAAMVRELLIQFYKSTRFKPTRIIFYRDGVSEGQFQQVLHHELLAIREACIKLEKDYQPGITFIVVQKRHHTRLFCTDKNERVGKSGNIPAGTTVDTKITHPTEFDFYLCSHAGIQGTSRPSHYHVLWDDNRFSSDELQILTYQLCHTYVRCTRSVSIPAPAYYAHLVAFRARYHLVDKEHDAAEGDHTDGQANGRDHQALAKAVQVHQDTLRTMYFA
In short: as §1

AGO2 A367P = AGO2 A367P (Homo sapiens, UniProt Q9UKV8 1-859, A367P;S387D;S824A;S828D;S831D;S834A)
Sequence of AGO2 A367P (Q9UKV8 whole entry A367P/S387D/S824A/S828D/S831D/S834A): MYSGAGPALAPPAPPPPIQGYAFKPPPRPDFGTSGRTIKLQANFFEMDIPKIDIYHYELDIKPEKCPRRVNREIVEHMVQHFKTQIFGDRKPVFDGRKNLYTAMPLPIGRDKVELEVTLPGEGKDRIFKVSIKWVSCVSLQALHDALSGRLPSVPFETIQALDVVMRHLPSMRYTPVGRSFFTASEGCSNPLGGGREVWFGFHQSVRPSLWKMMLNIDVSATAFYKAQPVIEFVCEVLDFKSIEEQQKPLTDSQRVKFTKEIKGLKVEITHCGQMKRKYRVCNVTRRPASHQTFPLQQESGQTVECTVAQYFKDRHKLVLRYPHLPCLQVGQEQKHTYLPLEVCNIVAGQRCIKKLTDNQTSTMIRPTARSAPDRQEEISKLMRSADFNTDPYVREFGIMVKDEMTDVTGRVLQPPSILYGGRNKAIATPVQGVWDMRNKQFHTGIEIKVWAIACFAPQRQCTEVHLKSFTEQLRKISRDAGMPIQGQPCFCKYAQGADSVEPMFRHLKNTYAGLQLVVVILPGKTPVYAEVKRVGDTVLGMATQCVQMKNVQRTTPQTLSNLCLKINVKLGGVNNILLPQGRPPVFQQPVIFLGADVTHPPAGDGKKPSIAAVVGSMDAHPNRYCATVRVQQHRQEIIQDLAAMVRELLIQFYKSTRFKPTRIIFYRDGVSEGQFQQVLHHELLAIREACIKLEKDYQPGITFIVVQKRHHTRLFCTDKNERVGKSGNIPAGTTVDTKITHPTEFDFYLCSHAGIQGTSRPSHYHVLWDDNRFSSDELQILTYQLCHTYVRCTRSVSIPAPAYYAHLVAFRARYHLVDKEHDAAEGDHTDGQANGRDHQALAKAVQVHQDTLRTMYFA
In short: as §1

AGO2 T357M = AGO2 T357M (Homo sapiens, UniProt Q9UKV8 1-859, T357M;S387D;S824A;S828D;S831D;S834A)
Sequence of AGO2 T357M (Q9UKV8 whole entry T357M/S387D/S824A/S828D/S831D/S834A): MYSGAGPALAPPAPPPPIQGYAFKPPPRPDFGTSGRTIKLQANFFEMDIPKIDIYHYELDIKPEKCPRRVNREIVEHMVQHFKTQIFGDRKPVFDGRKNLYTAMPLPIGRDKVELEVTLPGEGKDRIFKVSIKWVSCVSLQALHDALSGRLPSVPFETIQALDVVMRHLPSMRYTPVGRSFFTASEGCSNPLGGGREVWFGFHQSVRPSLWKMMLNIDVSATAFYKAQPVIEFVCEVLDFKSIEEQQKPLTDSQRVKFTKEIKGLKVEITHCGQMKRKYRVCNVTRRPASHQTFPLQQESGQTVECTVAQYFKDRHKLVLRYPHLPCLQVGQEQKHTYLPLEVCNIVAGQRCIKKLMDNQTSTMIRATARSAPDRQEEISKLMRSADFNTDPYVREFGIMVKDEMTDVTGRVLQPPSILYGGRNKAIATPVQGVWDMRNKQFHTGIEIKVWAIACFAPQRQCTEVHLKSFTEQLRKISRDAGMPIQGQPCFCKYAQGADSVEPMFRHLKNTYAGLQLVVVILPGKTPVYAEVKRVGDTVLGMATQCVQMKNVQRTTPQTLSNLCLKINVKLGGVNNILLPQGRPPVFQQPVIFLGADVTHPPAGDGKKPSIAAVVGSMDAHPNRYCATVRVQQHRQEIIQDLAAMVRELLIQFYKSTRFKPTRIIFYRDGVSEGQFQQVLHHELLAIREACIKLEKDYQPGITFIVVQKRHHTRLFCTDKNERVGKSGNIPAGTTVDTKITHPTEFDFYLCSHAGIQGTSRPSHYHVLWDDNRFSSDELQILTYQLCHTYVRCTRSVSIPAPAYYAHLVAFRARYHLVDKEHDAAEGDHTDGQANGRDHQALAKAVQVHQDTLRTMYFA
In short: as §1

AGO2 F182del = AGO2 F182del (Homo sapiens, UniProt Q9UKV8 1-859, S387D;S824A;S828D;S831D;S834A;del182-182)
Sequence of AGO2 F182del (Q9UKV8 other isoform, or with tags, fused parts or gaps S387D;S824A;S828D;S831D;S834A;del182-182): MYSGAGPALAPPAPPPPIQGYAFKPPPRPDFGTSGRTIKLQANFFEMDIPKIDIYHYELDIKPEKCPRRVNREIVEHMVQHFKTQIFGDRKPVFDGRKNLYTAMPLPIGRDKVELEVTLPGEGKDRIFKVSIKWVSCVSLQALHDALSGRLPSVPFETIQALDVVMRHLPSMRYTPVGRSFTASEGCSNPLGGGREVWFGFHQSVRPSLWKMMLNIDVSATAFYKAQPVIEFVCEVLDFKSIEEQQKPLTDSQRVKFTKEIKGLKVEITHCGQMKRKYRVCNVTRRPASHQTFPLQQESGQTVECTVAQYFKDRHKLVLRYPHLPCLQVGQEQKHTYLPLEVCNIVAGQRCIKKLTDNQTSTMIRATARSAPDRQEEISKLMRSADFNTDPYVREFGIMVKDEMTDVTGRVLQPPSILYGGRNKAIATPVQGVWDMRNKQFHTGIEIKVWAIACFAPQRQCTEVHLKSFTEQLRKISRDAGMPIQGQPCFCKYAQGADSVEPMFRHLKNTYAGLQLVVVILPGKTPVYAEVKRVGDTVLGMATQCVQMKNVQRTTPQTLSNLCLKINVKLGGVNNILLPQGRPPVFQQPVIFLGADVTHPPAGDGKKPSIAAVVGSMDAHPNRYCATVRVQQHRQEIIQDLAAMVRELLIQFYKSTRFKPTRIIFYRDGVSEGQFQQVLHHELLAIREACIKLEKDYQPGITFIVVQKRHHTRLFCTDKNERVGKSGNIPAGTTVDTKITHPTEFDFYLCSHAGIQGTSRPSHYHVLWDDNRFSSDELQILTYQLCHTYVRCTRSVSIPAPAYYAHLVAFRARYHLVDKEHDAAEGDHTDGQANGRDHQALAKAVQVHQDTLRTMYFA
In short: as §1

B1: ACACTCCA (ssRNA)
RNA 1: GAGUUCUACAGUCCGACGAUCCCAACACACUCCACACCUGGAAUUCUCGGGUGCCAA
RNA 2: UGGAGUGUGACAAUGGUGUUUG
DNA 1: GATCGTCGGACTGTAGAACTC
DNA 2: TTGGCACCCGAGAATTCCA
modifications: constant regions annealed to DNA blockers; guide miR-122 5' phosphate
[1]
  binding signal: 229 fold enrichment over input
AGO2 L192P
  binding signal: 102 fold enrichment over input
AGO2 A367P
  binding signal: 155 fold enrichment over input
AGO2 T357M
  binding signal: 154 fold enrichment over input
AGO2 F182del
  binding signal: 116 fold enrichment over input

B2: GTACTTCA (ssRNA)
RNA 1: B1 RNA 1 with A27G, C28U, C32U
RNA 2: UGGAGUGUGACAAUGGUGUUUG
DNA 1: GATCGTCGGACTGTAGAACTC
DNA 2: TTGGCACCCGAGAATTCCA
modifications: constant regions annealed to DNA blockers; guide miR-122 5' phosphate
[1]
  binding signal: 0.125 fold enrichment over input
AGO2 L192P
  binding signal: 0.53 fold enrichment over input
AGO2 A367P
  binding signal: 0.347 fold enrichment over input
AGO2 T357M
  binding signal: 0.645 fold enrichment over input
AGO2 F182del
  binding signal: 0.936 fold enrichment over input

B3: ACACCTCA (ssRNA)
RNA 1: B1 RNA 1 with U31C, C32U
RNA 2: UGGAGUGUGACAAUGGUGUUUG
DNA 1: GATCGTCGGACTGTAGAACTC
DNA 2: TTGGCACCCGAGAATTCCA
modifications: constant regions annealed to DNA blockers; guide miR-122 5' phosphate
[1]
  binding signal: 0.251 fold enrichment over input
AGO2 L192P
  binding signal: 1.13 fold enrichment over input
AGO2 A367P
  binding signal: 0.835 fold enrichment over input
AGO2 T357M
  binding signal: 0.737 fold enrichment over input
AGO2 F182del
  binding signal: 4.6 fold enrichment over input

B4: ACACTCTA (ssRNA)
RNA 1: B1 RNA 1 with C33U
RNA 2: UGGAGUGUGACAAUGGUGUUUG
DNA 1: GATCGTCGGACTGTAGAACTC
DNA 2: TTGGCACCCGAGAATTCCA
modifications: constant regions annealed to DNA blockers; guide miR-122 5' phosphate
[1]
  binding signal: 0.587 fold enrichment over input
AGO2 L192P
  binding signal: 0.74 fold enrichment over input
AGO2 A367P
  binding signal: 0.661 fold enrichment over input
AGO2 T357M
  binding signal: 0.72 fold enrichment over input
AGO2 F182del
  binding signal: 1.96 fold enrichment over input

B5: ACGCTTCA (ssRNA)
RNA 1: B1 RNA 1 with A29G, C32U
RNA 2: UGGAGUGUGACAAUGGUGUUUG
DNA 1: GATCGTCGGACTGTAGAACTC
DNA 2: TTGGCACCCGAGAATTCCA
modifications: constant regions annealed to DNA blockers; guide miR-122 5' phosphate
[1]
  binding signal: 0.133 fold enrichment over input
AGO2 L192P
  binding signal: 0.605 fold enrichment over input
AGO2 A367P
  binding signal: 0.327 fold enrichment over input
AGO2 T357M
  binding signal: 0.624 fold enrichment over input
AGO2 F182del
  binding signal: 0.944 fold enrichment over input

B6: ACATCCTA (ssRNA)
RNA 1: B1 RNA 1 with C30U, U31C, C33U
RNA 2: UGGAGUGUGACAAUGGUGUUUG
DNA 1: GATCGTCGGACTGTAGAACTC
DNA 2: TTGGCACCCGAGAATTCCA
modifications: constant regions annealed to DNA blockers; guide miR-122 5' phosphate
[1]
  binding signal: 0.139 fold enrichment over input
AGO2 L192P
  binding signal: 0.451 fold enrichment over input
AGO2 A367P
  binding signal: 0.212 fold enrichment over input
AGO2 T357M
  binding signal: 0.632 fold enrichment over input
AGO2 F182del
  binding signal: 0.299 fold enrichment over input

B7: GTACTCCG (ssRNA)
RNA 1: B1 RNA 1 with A27G, C28U, A34G
RNA 2: UGGAGUGUGACAAUGGUGUUUG
DNA 1: GATCGTCGGACTGTAGAACTC
DNA 2: TTGGCACCCGAGAATTCCA
modifications: constant regions annealed to DNA blockers; guide miR-122 5' phosphate
[1]
  binding signal: 0.327 fold enrichment over input
AGO2 L192P
  binding signal: 0.802 fold enrichment over input
AGO2 A367P
  binding signal: 2.33 fold enrichment over input
AGO2 T357M
  binding signal: 0.519 fold enrichment over input
AGO2 F182del
  binding signal: 2.42 fold enrichment over input

B8: GCGTCCTA (ssRNA)
RNA 1: B1 RNA 1 with A27G, A29G, C30U, U31C, C33U
RNA 2: UGGAGUGUGACAAUGGUGUUUG
DNA 1: GATCGTCGGACTGTAGAACTC
DNA 2: TTGGCACCCGAGAATTCCA
modifications: constant regions annealed to DNA blockers; guide miR-122 5' phosphate
[1]
  binding signal: 0.123 fold enrichment over input
AGO2 L192P
  binding signal: 0.489 fold enrichment over input
AGO2 A367P
  binding signal: 0.195 fold enrichment over input
AGO2 T357M
  binding signal: 0.72 fold enrichment over input

B9: ACATTCCA (ssRNA)
RNA 1: B1 RNA 1 with C30U
RNA 2: UGGAGUGUGACAAUGGUGUUUG
DNA 1: GATCGTCGGACTGTAGAACTC
DNA 2: TTGGCACCCGAGAATTCCA
modifications: constant regions annealed to DNA blockers; guide miR-122 5' phosphate
[1]
  binding signal: 0.267 fold enrichment over input
AGO2 L192P
  binding signal: 1.03 fold enrichment over input
AGO2 A367P
  binding signal: 0.711 fold enrichment over input
AGO2 T357M
  binding signal: 0.738 fold enrichment over input
AGO2 F182del
  binding signal: 2.93 fold enrichment over input

B10: ATGTCTCA (ssRNA)
RNA 1: B1 RNA 1 with C28U, A29G, C30U, U31C, C32U
RNA 2: UGGAGUGUGACAAUGGUGUUUG
DNA 1: GATCGTCGGACTGTAGAACTC
DNA 2: TTGGCACCCGAGAATTCCA
modifications: constant regions annealed to DNA blockers; guide miR-122 5' phosphate
[1]
  binding signal: 0.232 fold enrichment over input
AGO2 L192P
  binding signal: 0.674 fold enrichment over input
AGO2 A367P
  binding signal: 0.501 fold enrichment over input
AGO2 T357M
  binding signal: 0.678 fold enrichment over input
AGO2 F182del
  binding signal: 1.79 fold enrichment over input

B11: GCACTCCA (ssRNA)
RNA 1: B1 RNA 1 with A27G
RNA 2: UGGAGUGUGACAAUGGUGUUUG
DNA 1: GATCGTCGGACTGTAGAACTC
DNA 2: TTGGCACCCGAGAATTCCA
modifications: constant regions annealed to DNA blockers; guide miR-122 5' phosphate
[1]
  binding signal: 117 fold enrichment over input
AGO2 L192P
  binding signal: 45.2 fold enrichment over input
AGO2 A367P
  binding signal: 66.8 fold enrichment over input
AGO2 T357M
  binding signal: 44 fold enrichment over input
AGO2 F182del
  binding signal: 91.6 fold enrichment over input

B12: ACACCCCA (ssRNA)
RNA 1: B1 RNA 1 with U31C
RNA 2: UGGAGUGUGACAAUGGUGUUUG
DNA 1: GATCGTCGGACTGTAGAACTC
DNA 2: TTGGCACCCGAGAATTCCA
modifications: constant regions annealed to DNA blockers; guide miR-122 5' phosphate
[1]
  binding signal: 0.238 fold enrichment over input
AGO2 L192P
  binding signal: 0.861 fold enrichment over input
AGO2 A367P
  binding signal: 0.466 fold enrichment over input
AGO2 T357M
  binding signal: 0.678 fold enrichment over input
AGO2 F182del
  binding signal: 2.15 fold enrichment over input

B13: ATACTCCG (ssRNA)
RNA 1: B1 RNA 1 with C28U, A34G
RNA 2: UGGAGUGUGACAAUGGUGUUUG
DNA 1: GATCGTCGGACTGTAGAACTC
DNA 2: TTGGCACCCGAGAATTCCA
modifications: constant regions annealed to DNA blockers; guide miR-122 5' phosphate
[1]
  binding signal: 0.401 fold enrichment over input
AGO2 L192P
  binding signal: 1.86 fold enrichment over input
AGO2 A367P
  binding signal: 2.89 fold enrichment over input
AGO2 T357M
  binding signal: 0.632 fold enrichment over input
AGO2 F182del
  binding signal: 3.65 fold enrichment over input

B14: ACACTTTA (ssRNA)
RNA 1: B1 RNA 1 with C32U, C33U
RNA 2: UGGAGUGUGACAAUGGUGUUUG
DNA 1: GATCGTCGGACTGTAGAACTC
DNA 2: TTGGCACCCGAGAATTCCA
modifications: constant regions annealed to DNA blockers; guide miR-122 5' phosphate
[1]
  binding signal: 0.133 fold enrichment over input
AGO2 L192P
  binding signal: 0.539 fold enrichment over input
AGO2 A367P
  binding signal: 0.229 fold enrichment over input
AGO2 T357M
  binding signal: 0.707 fold enrichment over input
AGO2 F182del
  binding signal: 0.311 fold enrichment over input

B15: ACATCTCA (ssRNA)
RNA 1: B1 RNA 1 with C30U, U31C, C32U
RNA 2: UGGAGUGUGACAAUGGUGUUUG
DNA 1: GATCGTCGGACTGTAGAACTC
DNA 2: TTGGCACCCGAGAATTCCA
modifications: constant regions annealed to DNA blockers; guide miR-122 5' phosphate
[1]
  binding signal: 0.206 fold enrichment over input
AGO2 L192P
  binding signal: 0.924 fold enrichment over input
AGO2 A367P
  binding signal: 0.613 fold enrichment over input
AGO2 T357M
  binding signal: 0.57 fold enrichment over input
AGO2 F182del
  binding signal: 2.74 fold enrichment over input

B16: ATGCTCCA (ssRNA)
RNA 1: B1 RNA 1 with C28U, A29G
RNA 2: UGGAGUGUGACAAUGGUGUUUG
DNA 1: GATCGTCGGACTGTAGAACTC
DNA 2: TTGGCACCCGAGAATTCCA
modifications: constant regions annealed to DNA blockers; guide miR-122 5' phosphate
[1]
  binding signal: 0.416 fold enrichment over input
AGO2 L192P
  binding signal: 3.01 fold enrichment over input
AGO2 A367P
  binding signal: 2.6 fold enrichment over input
AGO2 T357M
  binding signal: 0.765 fold enrichment over input
AGO2 F182del
  binding signal: 2.78 fold enrichment over input

B17: ACACTCCG (ssRNA)
RNA 1: B1 RNA 1 with A34G
RNA 2: UGGAGUGUGACAAUGGUGUUUG
DNA 1: GATCGTCGGACTGTAGAACTC
DNA 2: TTGGCACCCGAGAATTCCA
modifications: constant regions annealed to DNA blockers; guide miR-122 5' phosphate
[1]
  binding signal: 154 fold enrichment over input
AGO2 L192P
  binding signal: 99.5 fold enrichment over input
AGO2 A367P
  binding signal: 140 fold enrichment over input
AGO2 T357M
  binding signal: 108 fold enrichment over input
AGO2 F182del
  binding signal: 91 fold enrichment over input

B18: GTACTCCA (ssRNA)
RNA 1: B1 RNA 1 with A27G, C28U
RNA 2: UGGAGUGUGACAAUGGUGUUUG
DNA 1: GATCGTCGGACTGTAGAACTC
DNA 2: TTGGCACCCGAGAATTCCA
modifications: constant regions annealed to DNA blockers; guide miR-122 5' phosphate
[1]
  binding signal: 0.714 fold enrichment over input
AGO2 L192P
  binding signal: 1.62 fold enrichment over input
AGO2 A367P
  binding signal: 3.12 fold enrichment over input
AGO2 T357M
  binding signal: 0.965 fold enrichment over input
AGO2 F182del
  binding signal: 4.41 fold enrichment over input

B19: GCATCTCA (ssRNA)
RNA 1: B1 RNA 1 with A27G, C30U, U31C, C32U
RNA 2: UGGAGUGUGACAAUGGUGUUUG
DNA 1: GATCGTCGGACTGTAGAACTC
DNA 2: TTGGCACCCGAGAATTCCA
modifications: constant regions annealed to DNA blockers; guide miR-122 5' phosphate
[1]
  binding signal: 0.126 fold enrichment over input
AGO2 L192P
  binding signal: 0.567 fold enrichment over input
AGO2 A367P
  binding signal: 0.316 fold enrichment over input
AGO2 T357M
  binding signal: 0.605 fold enrichment over input
AGO2 F182del
  binding signal: 0.86 fold enrichment over input
